In PMC5540273 (PLoS ONE, 2017):

Key:
Details in all cases: concentration: 1 μM,replicates: in singlicate; n = 1
NEK11 = test system: NEK11
NEK1 = test system: NEK1
NEK2 = test system: NEK2
NEK3 = test system: NEK3
NEK4 = test system: NEK4
NEK5 = test system: NEK5
NEK6 = test system: NEK6
NEK7 = test system: NEK7
NEK9 = test system: NEK9
NIK = test system: T1, NIK
T1 construct: gene MAP3K14
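Further: KINOMEscan kinase panel screen.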

| Structure (SMILES) | %Inh (NEK11) [%] | %Inh (NEK1) [%] | %Inh (NEK2) [%] | %Inh (NEK3) [%] | %Inh (NEK4) [%] | %Inh (NEK5) [%] | %Inh (NEK6) [%] | %Inh (NEK7) [%] | %Inh (NEK9) [%] | %Inh (NIK) [%] |
| --- | --- | --- | --- | --- | --- | --- | --- | --- | --- | --- |
| O=C(Nc1ccc(Oc2ccc3nc(NC(=O)C4CC4)cn3n2)c(F)c1)c1cccn(-c2ccccc2)c1=O | 0 | 0 | 0 | 8 | 0 | 54 | 6 | 0 | 0 | 0 |
| CC(=O)Nc1nc2cnc(Nc3cc(NC(=O)c4cccc(CC(C)(C)C#N)c4)ccc3C)nc2s1 | 0 | 13 | 6 | 30 | 0 | 0 | 13 | 5 | 5 | 0 |
| O=C(Nc1n[nH]c2cc(-c3ccco3)ccc12)C1CC1 [SB-737447] | 24 | 6 | 0 | 28 | 7 | 0 | 0 | 0 | 0 | 0 |
| Cc1nnc(-c2ccc3occ(-c4ccc(S(C)=O)cc4)c3n2)o1 (centres unmarked) | 0 | 0 | 0 | 23 | 0 | 0 | 0 | 0 | 0 | 0 |
| CN(c1ccc2c(c1)nc(NCc1ccc(F)cc1)n2C)c1ccnc(Nc2ccc(CS(C)(=O)=O)cc2)n1.Cl [GW813244] | 0 | 0 | 0 | 36 | 0 | 0 | 0 | 0 | 21 | 0 |
| NC(=O)Nc1sc(-c2ccc(F)cc2)cc1C(N)=O [GW789449] | 0 | 0 | 0 | 47 | 19 | 36 | 13 | 0 | 0 | 37 |
| CC(=O)Nc1ccc(-c2cc3ncnc(SCC(=O)O)c3s2)cc1 | 0 | 0 | 1 | 12 | 6 | 0 | 4 | 1 | 5 | 11 |
| CS(=O)c1ccc(-c2coc3ccc(-c4n[nH]c(=O)o4)cc23)cc1 (centres unmarked) | 0 | 0 | 0 | 15 | 0 | 0 | 0 | 19 | 0 | 0 |
| CN(c1cccc(CNc2nc(Nc3ccc4c(c3)CC(=O)N4)ncc2C(F)(F)F)c1)S(C)(=O)=O | 0 | 0 | 0 | 20 | 0 | 17 | 23 | 0 | 6 | 21 |
| C[C@@H]1CCN(C(=O)N2CCCC2)C[C@@H]1N(C)c1ncnc2[nH]ccc12 | 0 | 4 | 0 | 39 | 5 | 0 | 8 | 0 | 0 | 0 |
| CCn1c(-c2nonc2N)nc2cncc(CNC3CCNCC3)c21.Cl [SB-747651] | 11 | 0 | 0 | 15 | 28 | 2 | 0 | 6 | 38 | 13 |
| O=C1NCCc2[nH]c(-c3ccncc3)cc21 | 0 | 0 | 0 | 18 | 0 | 2 | 29 | 0 | 0 | 44 |
| CCN1CCN(CCCC(=O)Nc2n[nH]c3nc(-c4ccc(O)cc4)c(Br)cc23)CC1 [SB-731579] | 0 | 0 | 0 | 18 | 0 | 0 | 0 | 5 | 22 | 27 |
| FC(F)(F)c1cc(Br)cc(Nc2nccc(-c3cnn4ncccc34)n2)c1 [GW810578] | 0 | 0 | 1 | 15 | 2 | 30 | 51 | 60 | 15 | 21 |
| O=C(Nc1ccccc1)c1cccc(Oc2ccc3nccn3n2)c1 | 20 | 0 | 2 | 17 | 0 | 12 | 0 | 0 | 0 | 34 |
| Cc1ccc(CC(=O)N2CCc3cc(-c4cn(C)c5ncnc(N)c45)ccc32)cc1 [GSK2634758] | 59 | 31 | 96.9 | 7 | 11 | 45 | 19 | 0 | 20 | 16 |
| Cc1ccc(C(=O)Nc2ccc(Oc3ccc4nc(NC(=O)C5CC5)cn4c3)c(F)c2)c(=O)n1-c1ccccc1 | 0 | 0 | 5 | 0 | 0 | 0 | 0 | 0 | 0 | 0 |
